The results in this text go back to PubChem BioAssay (NCI).

Compounds without any hit were thinned out: in the full panel of roughly 83,000, 20% have a hit.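 Each cell line was grown in a 96-well plate and treated with one concentration of compound for 48 hours. Values below 10 were considered active.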 Unmarked numbers belong to inactive results. The source made the active and inactive calls.

Some test systems named below: RPMI-8226 leukemia; OVCAR-8 ovarian; OVCAR-5 ovarian; OVCAR-4 ovarian; SK-OV-3 ovarian; IGROV1 ovarian; OVCAR-3 ovarian; HS 578T breast; NCI/ADR-RES ovarian; T-47D breast; BT-549 breast; MDA-MB-435 melanoma; SW-620 colon; MCF7 breast; HCT-116 colon; HCC-2998 colon; KM12 colon.
Assay in all cases: NCI-60 one-dose screen, 48 h (100 = growth as untreated, 0 = no growth, -100 = all killed)
What all share (conditions): 10 µM unless noted

In the case of `COc1cc(C(=O)c2cc(C)c3[nH]c4ccc(C)cc4c3c2C)cc(OC)c1OC`, the growth in the test with RPMI-8226 leukemia is 12.9%; in the test on OVCAR-8 ovarian, 28.7%; in the test on OVCAR-5 ovarian, 41.7%; with OVCAR-4 ovarian, 53%; in the test on SK-OV-3 ovarian it was 36.9%; with IGROV1 ovarian it was 13.5%. The growth was -16.4% (active) in the test with OVCAR-3 ovarian; 43.1% in the test on HS 578T breast; -2.71% (active) in the test on NCI/ADR-RES ovarian; 39.9% with T-47D breast; 14.5% in the test on BT-549 breast; 17.5% in the test on MDA-MB-435 melanoma. Further, the growth with SW-620 colon was 31.4%; in the test on MCF7 breast it was 11.6%; with HCT-116 colon it was 5.32% (active); in the test on HCC-2998 colon, 15.9%; with KM12 colon it was 3.84% (active).
With `COc1cc(-c2nc3sccn3c2-c2ccnc(NCCCNS(=O)(=O)c3ccc(F)cc3)n2)ccc1F`, the growth in the test with RPMI-8226 leukemia was 9.51% (active); with OVCAR-8 ovarian, 26.7%; with OVCAR-5 ovarian it was 112%; with OVCAR-4 ovarian it was 51.9%; with SK-OV-3 ovarian, 90.4%; in the test with IGROV1 ovarian it was 69.6%. The growth is 65.9% in the test with OVCAR-3 ovarian; 92.6% in the test with HS 578T breast; 34.2% in the test on NCI/ADR-RES ovarian; 15.5% in the test on T-47D breast; 42.8% in the test with BT-549 breast; 65.8% in the test with MDA-MB-435 melanoma. For the same compound, the growth in the test with SW-620 colon was 106%; with MCF7 breast, 76.1%; with HCT-116 colon, 58.1%; in the test on HCC-2998 colon it was 95.5%; in the test with KM12 colon, 74.2%.
`c1cc2nc(-c3cn[nH]c3)c3c(c2cc1-c1cn[nH]c1)C1CCC3C1` (stereo unspecified): the growth in the test on RPMI-8226 leukemia is 50.6%; with OVCAR-8 ovarian it was 59.3%; with OVCAR-5 ovarian it was 67.8%; in the test on OVCAR-4 ovarian, 83.9%; in the test with SK-OV-3 ovarian, 60.2%; with IGROV1 ovarian, 48.6%. Also, the growth with OVCAR-3 ovarian is 75.5%; with HS 578T breast, 23.2%; in the test on NCI/ADR-RES ovarian, 64.8%; in the test on T-47D breast, 37.6%; in the test with BT-549 breast, 62%; with MDA-MB-435 melanoma, 75.3%. The growth was 77.5% in the test with SW-620 colon; 49.2% in the test with MCF7 breast; 61.5% in the test with HCT-116 colon; 84.5% in the test with HCC-2998 colon; 37.8% with KM12 colon.
Take `CCCCCCN1C(=O)/C(=c2\sc3n(c2=O)C2C(NN=3)N(CC)C(=O)N2CC)c2ccccc21` (stereo unspecified): the growth in the test on RPMI-8226 leukemia was 44.6%; in the test on OVCAR-8 ovarian, -22.3% (active); in the test on OVCAR-5 ovarian it was 32.4%; in the test with OVCAR-4 ovarian it was -35.5% (active); in the test on SK-OV-3 ovarian, 54.8%; in the test on IGROV1 ovarian, 24.2%. Moreover, the growth is -50.2% (active) in the test on OVCAR-3 ovarian; 4.83% (active) in the test with HS 578T breast; -23.1% (active) in the test with NCI/ADR-RES ovarian; 16.2% in the test with T-47D breast; 41.3% with BT-549 breast; -49.2% (active) in the test with MDA-MB-435 melanoma. The growth in the test on SW-620 colon is -38.3% (active); in the test with MCF7 breast it was -10.4% (active); with HCT-116 colon, -37.3% (active); in the test on HCC-2998 colon it was 83.5%; with KM12 colon, 16.6%.
Take `COc1ccc(C(=O)C[C@]2(O)C(=O)Nc3c(Cl)ccc(Cl)c32)cc1`: the growth in the test on RPMI-8226 leukemia is 20.1%; in the test on OVCAR-8 ovarian it was 33.1%; in the test with OVCAR-5 ovarian, 52.1%; with OVCAR-4 ovarian it was 48.4%; in the test on SK-OV-3 ovarian, 33.1%; in the test with IGROV1 ovarian it was 34.8%. In addition, the growth in the test with OVCAR-3 ovarian is 9.64% (active); in the test on HS 578T breast it was -3.94% (active); in the test on NCI/ADR-RES ovarian, 14.1%; in the test on T-47D breast, 29.9%; with BT-549 breast, 49.8%; in the test on MDA-MB-435 melanoma it was -40.9% (active). Further, the growth in the test on SW-620 colon was 21.4%; in the test on MCF7 breast, 19.7%; with HCT-116 colon it was 17%; in the test with HCC-2998 colon, 23.1%; in the test with KM12 colon it was 47.6%.
As to `O=C(N=c1oc2ccccc2cc1-c1cc2ccccc2[nH]1)Nc1ccc(Cl)cc1`, the growth is 88.3% in the test on RPMI-8226 leukemia; 99.7% in the test on OVCAR-8 ovarian; 101% in the test with OVCAR-5 ovarian; 91.9% in the test with OVCAR-4 ovarian; 89.4% in the test on SK-OV-3 ovarian; 59.7% with IGROV1 ovarian. The growth was 103% with OVCAR-3 ovarian; 96.5% with HS 578T breast; 98.7% with NCI/ADR-RES ovarian; 91.1% in the test on T-47D breast; 90.7% with BT-549 breast; 104% with MDA-MB-435 melanoma. Also, the growth in the test with SW-620 colon was 95.5%; with MCF7 breast, 83.5%; in the test on HCT-116 colon, 89.2%; in the test on HCC-2998 colon it was 99.7%; in the test with KM12 colon, 99.2%.
Consider `C=C1CC[C@@]2(C#N)[C@H]3[C@H](CC[C@@H]2C)[C@@H](C)C[C@@H](CC(C)(C)C#N)[C@H]13`, for which the growth is 40.3% with RPMI-8226 leukemia; 49.1% in the test on OVCAR-8 ovarian; 48.5% in the test on OVCAR-5 ovarian; 37.7% in the test with OVCAR-4 ovarian; 46.1% with SK-OV-3 ovarian; 42.9% in the test with IGROV1 ovarian. For the same compound, the growth in the test with OVCAR-3 ovarian is 51%; in the test with HS 578T breast, 30.2%; with NCI/ADR-RES ovarian, 35.4%; in the test on T-47D breast, 21.5%; with BT-549 breast, 50.4%; in the test with MDA-MB-435 melanoma, 35.9%. Further, the growth in the test with SW-620 colon was 49.9%; in the test with MCF7 breast it was 21.1%; with HCT-116 colon, 14.5%; in the test with HCC-2998 colon, 37.3%; in the test with KM12 colon, 35.7%.
Turning to `COc1ccc(-c2ncnc3c2ncn3CC#CCCl)cc1`, the growth in the test with RPMI-8226 leukemia was 34.7%; in the test on OVCAR-8 ovarian, 65.3%; in the test on OVCAR-5 ovarian, 97.7%; with OVCAR-4 ovarian it was 51.1%; in the test on SK-OV-3 ovarian, 85.8%; in the test with IGROV1 ovarian, 46.2%. The growth in the test with OVCAR-3 ovarian was 53.4%; with HS 578T breast it was 107%; with NCI/ADR-RES ovarian, 56.2%; with T-47D breast, 53.1%; in the test with BT-549 breast, 50.1%; in the test on MDA-MB-435 melanoma, 40.2%. The growth in the test with SW-620 colon was 48.9%; in the test with MCF7 breast it was 35.7%; with HCT-116 colon, 52.5%; with HCC-2998 colon, 84.8%; in the test with KM12 colon, 72.6%.
